Consider five molecules from PubChem BioAssay.

Activity calls are given as the source filed them. Unless noted, the rule behind the calls is not given here.

Assay [1] is described as follows: anti-His antibody binders, primary screen, artefact control for SMM control protein annotation, biochemical, small-molecule microarray, 635 nm fluorescence (AID 1128).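 Note: score merges feature fluorescence with signal-to-noise for each printed compound spot.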 The note with it: anti-His Alexa647 antibody binding, higher = more signal.
Assay [2] has as its system Human papillomavirus type 1a E7 protein (residues 1-88). The experiment in a line: HPV1a E7 small-molecule binders, primary screen, biochemical, small-molecule microarray, residues 1-88, 635 nm (AID 1129). The conditions noted are these: small-molecule microarray binding, fluorescence 635 nm; higher = more signal.
Assay [3] addresses Focal adhesion kinase 1 (Homo sapiens) (UniProt Q05397). Description: small-molecule microarray binders of FAK, primary screen, biochemical, 635/667 nm fluorescence, BSA, DTT (AID 1130).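 Note: composite of spot emission at 667 nm and signal to noise over triplicate slides.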 The conditions noted are these: PTK2 binding, 635 nm fluorescence, higher = more signal.
The subject of assay [4] is Fibrinogen (Alexa647-labelled). Description: fibrinogen binders on compound microarrays, profiling panel, artefact control for SMM control-protein annotation, biochemical, small-molecule microarray, 635/667 nm fluorescence (AID 1131).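 Note: z-score merges 667 nm fluorescence with per-spot signal-to-noise over triplicate slides.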 The note with it: fibrinogen-A647 binding fluorescence, higher = more signal.
Assay [5] has as its target Follistatin (Homo sapiens) (UniProt P19883). The experiment in a line: follistatin binders on small-molecule microarrays, primary screen, biochemical, small-molecule microarray, 635/667 nm fluorescence (AID 1132). The conditions noted are these: FST binding, 635 nm fluorescence, higher = more signal.
For assay [6], the target named is Fibroblast growth factor 2 (Homo sapiens) (UniProt P09038). The experiment in a line: FGF2 binders on small-molecule microarrays, primary screen, biochemical, small-molecule microarray, 635/667 nm fluorescence (AID 1133). The note with it: small-molecule microarray binding, FGF2, fluorescence 635/667; higher = more signal.
Assay [7] can be described thus: mitochondrial membrane potential change in A549 cells, profiling panel, cell-based, JC-1 fluorescence, basal, 24 h, 100 nL (AID 1138).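 Note: A549 lung adenocarcinoma cells under basal conditions with no added stimulus; test concentration not given here.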 The conditions noted are these: higher = more signal.
In a further assay the test system is Lefty1. Description: Lefty1 binders on small-molecule microarrays, primary screen, biochemical, small-molecule microarray, 635/667 nm fluorescence (AID 1139). The conditions noted are these: small-molecule microarray binding, fluorescence 635/667; higher = more signal.
The test system of assay [8] is wheat germ agglutinin (Triticum aestivum), Alexa647-labelled. The experiment in a line: wheat germ agglutinin binders on compound microarrays, profiling panel, artefact control for SMM control-protein annotation, biochemical, small-molecule microarray, 635/667 nm fluorescence (AID 1140).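 Note: score merges 667 nm feature emission with signal to noise over triplicate slides.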 The note with it: WGA-A647 binding, 635 nm fluorescence, higher = more signal.
In assay [9] the target is Luciferin 4-monooxygenase (Photinus pyralis) (UniProt P08659). The experiment in a line: firefly luciferase enzyme inhibitors, primary screen, biochemical, luminescence, purified enzyme, 2006 set (AID 1141).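 Note: cell-free assay with purified firefly luciferase at 100 ng per well in PBS; test concentration not given here.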 The conditions noted are these: SteadyGlo luminescence, 30 min, higher = more signal, called active from +8 up or from −8 down.
Assay [10] has as its system Wnt5a (protein binding on small-molecule microarray). The experiment in a line: Wnt5a binders on small-molecule microarray, primary screen, biophysical, 635/667 nm fluorescence (AID 1142).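 Note: fluorescence read at 667 nm with signal to noise per printed feature.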 The note with it: 635 nm fluorescence, higher = more signal.
Assay [11] can be described thus: cell viability in Huh7 cells, primary screen, cytotoxicity control for HCV replication inhibitor project, CellTiter-Glo luminescence, basal, 48 h (AID 1143).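 Note: Huh7 hepatoma cells carrying a hepatitis C replication reporter with no stimulus; test concentration not given here.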 The note with it: Huh7 HCV replicon, higher = more signal, called active from +8 up or from −8 down. Background: In ATP-based viability assays light output follows the ATP content of the culture.
Assay [12] can be described thus: P. aeruginosa biofilm formation inhibitors, primary screen, PAO1 strain, BacTiter-Glo luminescence, LB-PBS (AID 1144). The conditions noted are these: 12 h, higher = more signal.
A short description of assay [13]: CREB reporter modulators without forskolin, primary screen, cell-based, PC12, CRE-LacZ reporter, unstimulated (AID 1145). The note with it: no forskolin, luminescence, 4.5 h, higher = more signal, called active from +8 up or from −8 down.
A short description of assay [14]: CREB reporter modulators under forskolin, primary screen, cell-based, PC12, CRE-LacZ reporter, forskolin-stimulated (AID 1146).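 Note: PC12 cells with 6xCRE LacZ reporter stimulated by forskolin 10 µM; beta-galactosidase reporter signal reflecting CREB driven transcription.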 The conditions noted are these: luminescence, 4.5 h, higher = more signal, called active from +8 up or from −8 down.
The target in assay [15] is Streptavidin (Streptomyces avidinii) (UniProt P22629). The experiment in a line: streptavidin binders on small-molecule microarray, primary screen, artefact control for SMM compound annotation, biophysical, 635/667 nm fluorescence (AID 1147).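 Note: signal reflects streptavidin binding to arrayed compounds as a control protein.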 The conditions noted are these: streptavidin binding, higher = more signal.
Assay [16] in a line: small-molecule binders of probe aInhba, primary screen, biochemical, small-molecule microarray, 635/667 nm fluorescence (AID 1148).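 Note: score merges 667nm spot fluorescence with signal-to-noise for antibody binding to printed compounds.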 The note with it: higher = more signal.
In assay [17] the target is Torsin-1A (Homo sapiens) (UniProt O14656). Description: torsin A binders from cell lysate, primary screen, small-molecule microarray, wild-type, 635/667 nm (AID 1149). The conditions noted are these: COS7 hTOR1A-WT lysate, 635 nm fluorescence, higher = more signal.
Assay [18] has the same target. The experiment in a line: small-molecule binders of mutant TOR1A in lysate, primary screen, cell lysate, small-molecule microarray, COS7 lysate, 635/667 nm fluorescence (AID 1150).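 Note: score pools 667 nm emission and signal to noise measuring lysate protein binding.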 The note with it: COS7 hTOR1A mutant lysate, 635 nm fluorescence, higher = more signal.
Assay [19] deals with Sonic hedgehog protein (Shh). Description: small-molecule binders of Shh protein, primary screen, biochemical, small-molecule microarray, 635/667 nm fluorescence (AID 1151).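 Note: Shh protein binding to compounds spotted on small-molecule microarray slides; score combines spot fluorescence intensity with signal-to-noise across triplicate slides.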 The note with it: small-molecule microarray binding, 635 nm fluorescence; higher = more signal.

Chain of Follistatin (Homo sapiens) (P19883 whole entry, looked up): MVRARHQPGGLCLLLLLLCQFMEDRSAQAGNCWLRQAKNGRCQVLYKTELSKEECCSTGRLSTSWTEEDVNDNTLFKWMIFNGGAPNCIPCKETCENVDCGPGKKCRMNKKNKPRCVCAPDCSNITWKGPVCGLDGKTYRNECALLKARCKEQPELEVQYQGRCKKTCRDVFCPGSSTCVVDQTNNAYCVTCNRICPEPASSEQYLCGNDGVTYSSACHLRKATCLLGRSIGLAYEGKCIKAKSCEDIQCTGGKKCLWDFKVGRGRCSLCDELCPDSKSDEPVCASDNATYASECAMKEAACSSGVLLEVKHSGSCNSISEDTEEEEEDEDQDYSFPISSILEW
Chain of Streptavidin (Streptomyces avidinii) (P22629 whole entry, looked up): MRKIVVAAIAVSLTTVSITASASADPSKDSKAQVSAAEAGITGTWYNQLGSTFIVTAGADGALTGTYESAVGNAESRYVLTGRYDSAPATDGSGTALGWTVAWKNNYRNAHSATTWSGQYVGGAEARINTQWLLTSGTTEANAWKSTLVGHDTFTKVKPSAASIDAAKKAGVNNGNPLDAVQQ
Chain of Fibroblast growth factor 2 (Homo sapiens) (P09038 whole entry, looked up): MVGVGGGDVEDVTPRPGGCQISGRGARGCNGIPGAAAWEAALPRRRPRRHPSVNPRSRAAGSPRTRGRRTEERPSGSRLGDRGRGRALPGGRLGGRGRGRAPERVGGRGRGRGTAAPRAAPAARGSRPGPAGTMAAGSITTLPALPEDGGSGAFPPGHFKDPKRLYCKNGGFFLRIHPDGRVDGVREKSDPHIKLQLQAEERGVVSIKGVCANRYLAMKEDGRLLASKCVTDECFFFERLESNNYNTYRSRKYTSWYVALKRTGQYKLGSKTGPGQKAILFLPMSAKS
Chain of Luciferin 4-monooxygenase (Photinus pyralis) (P08659 whole entry, looked up): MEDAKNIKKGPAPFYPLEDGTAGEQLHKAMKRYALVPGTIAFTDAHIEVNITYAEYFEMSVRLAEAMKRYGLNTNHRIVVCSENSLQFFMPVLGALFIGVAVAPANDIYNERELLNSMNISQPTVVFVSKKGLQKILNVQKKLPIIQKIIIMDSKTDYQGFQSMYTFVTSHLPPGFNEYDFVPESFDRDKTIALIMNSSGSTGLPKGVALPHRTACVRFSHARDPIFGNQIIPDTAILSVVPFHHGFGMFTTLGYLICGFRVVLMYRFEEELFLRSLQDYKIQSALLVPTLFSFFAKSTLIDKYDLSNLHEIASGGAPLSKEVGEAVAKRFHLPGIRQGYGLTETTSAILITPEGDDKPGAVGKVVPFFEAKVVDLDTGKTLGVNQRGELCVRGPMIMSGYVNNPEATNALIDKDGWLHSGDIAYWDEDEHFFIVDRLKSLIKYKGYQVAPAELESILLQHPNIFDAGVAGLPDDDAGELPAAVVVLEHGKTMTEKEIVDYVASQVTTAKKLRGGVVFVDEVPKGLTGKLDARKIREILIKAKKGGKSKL
Chain of Focal adhesion kinase 1 (Homo sapiens) (Q05397 whole entry, looked up): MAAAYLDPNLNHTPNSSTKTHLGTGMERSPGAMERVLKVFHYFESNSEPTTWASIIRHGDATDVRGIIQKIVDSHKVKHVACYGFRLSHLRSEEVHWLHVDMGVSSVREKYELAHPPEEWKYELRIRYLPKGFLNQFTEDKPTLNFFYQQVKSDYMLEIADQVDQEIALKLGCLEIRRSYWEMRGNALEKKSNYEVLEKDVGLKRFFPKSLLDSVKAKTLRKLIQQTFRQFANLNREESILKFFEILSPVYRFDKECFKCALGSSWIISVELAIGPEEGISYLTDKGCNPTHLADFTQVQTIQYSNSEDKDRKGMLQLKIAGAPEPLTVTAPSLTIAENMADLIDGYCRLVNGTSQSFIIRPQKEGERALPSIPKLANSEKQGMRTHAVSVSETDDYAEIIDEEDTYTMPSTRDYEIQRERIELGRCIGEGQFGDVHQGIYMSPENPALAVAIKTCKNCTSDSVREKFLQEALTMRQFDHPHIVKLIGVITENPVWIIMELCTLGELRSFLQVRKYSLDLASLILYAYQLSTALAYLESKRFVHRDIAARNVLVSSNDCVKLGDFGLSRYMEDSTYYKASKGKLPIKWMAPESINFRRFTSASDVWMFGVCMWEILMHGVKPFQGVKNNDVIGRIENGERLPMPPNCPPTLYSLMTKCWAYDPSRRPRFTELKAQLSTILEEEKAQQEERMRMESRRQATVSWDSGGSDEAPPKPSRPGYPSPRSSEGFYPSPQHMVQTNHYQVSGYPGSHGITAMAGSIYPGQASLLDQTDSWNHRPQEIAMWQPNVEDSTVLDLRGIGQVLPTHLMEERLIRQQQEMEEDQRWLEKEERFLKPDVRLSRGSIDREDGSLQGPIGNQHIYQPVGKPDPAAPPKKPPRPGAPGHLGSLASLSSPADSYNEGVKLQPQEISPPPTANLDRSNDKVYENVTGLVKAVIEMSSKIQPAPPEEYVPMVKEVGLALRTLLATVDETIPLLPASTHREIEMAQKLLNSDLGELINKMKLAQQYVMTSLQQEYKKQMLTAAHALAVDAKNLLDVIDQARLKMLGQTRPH
Chain of Torsin-1A (Homo sapiens) (O14656 whole entry, looked up): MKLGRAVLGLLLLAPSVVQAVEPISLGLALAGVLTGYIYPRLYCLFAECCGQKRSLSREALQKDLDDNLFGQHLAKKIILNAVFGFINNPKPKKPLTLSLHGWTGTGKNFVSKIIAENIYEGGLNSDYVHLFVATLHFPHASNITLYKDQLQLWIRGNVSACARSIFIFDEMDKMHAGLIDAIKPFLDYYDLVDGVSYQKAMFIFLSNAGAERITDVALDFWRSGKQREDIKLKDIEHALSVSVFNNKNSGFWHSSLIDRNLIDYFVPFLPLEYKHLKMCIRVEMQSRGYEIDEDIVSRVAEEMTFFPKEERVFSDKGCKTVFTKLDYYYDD

As to `O=C1C2C=CC(C(O)C=Cc3ccc([N+](=O)[O-])cc3)N(n3cnnc3)C2C(=O)N1Cc1ccccc1` (stereo not given), the composite z-score in assay [1] was 1.88; in [2], 1.06; in [3], 0.376; in assay [4] it was 0.699; in [5] it was 1.16; in assay [6] it was -0.0745. The composite z-score was -0.0293 with Lefty1; 0.941 in [8]; 0.0873 in [10]; 1.1 in [15]; 0.0589 in assay [16]; 1.95 with Torsin-1A (Homo sapiens) [17]. Also, the composite z-score with Torsin-1A (Homo sapiens) [18] turned out to be 2.16; in [19], 0.287. Further, the z-score was -0.772 in assay [7]; 0.872 (inactive) in [9]; -0.274 (inactive) in assay [11]; -0.871 (inactive) in [12]; -0.368 (inactive) in assay [13]; 0.343 (inactive) in assay [14].

`CCCNC(=O)[C@@]1(Sc2ccc(C)cc2)CC(=O)N(Cc2ccccc2C(F)(F)F)[C@@H]1c1ccc(CO)cc1I`: the composite z-score in assay [1] was -0.132; in assay [2], 0.934; in [3], 0.0382; in assay [4], 0.956; in [5], 1.36; in assay [6], 0.76. Besides, the composite z-score in the assay with Lefty1 was 0.849; in [8] it was 0.28; in assay [10] it was 0.168; in [15], 1.17; in assay [16], -0.0405; with Torsin-1A (Homo sapiens) [17], 1.26. The composite z-score in the assay with Torsin-1A (Homo sapiens) [18] came to 1.47; in assay [19], 1.88. Moreover, the z-score was -0.722 in assay [7]; 0.262 (inactive) in assay [9]; -4.54 (inactive) in [11]; -0.376 (inactive) in assay [12]; -0.231 (inactive) in assay [13]; -0.0562 (inactive) in assay [14].

Turning to `COc1cc2c(cc1O)C(c1cccs1)N(Cc1ccc([N+](=O)[O-])o1)CC2` (stereo not given), the composite z-score was 0.737 in assay [1]; 0.182 in [2]; 0.215 in assay [3]; 0.979 in assay [4]; 0.257 in assay [5]; 0.478 in assay [6]. The composite z-score in the assay with Lefty1 was -0.795; in assay [8], 0.839; in assay [10] it was 0.207; in assay [15], 1.32; in assay [16], 0.167; in the assay with Torsin-1A (Homo sapiens) [17] it was 0.426. Further, the values for the composite z-score (with Torsin-1A (Homo sapiens) [18]; in assay [19]) were -0.155 and -0.951, respectively. Besides, the z-score in [7] is 2.32; in assay [9] it was -2.26 (inactive); in [11] it was -1.37 (inactive); in assay [12], -0.371 (inactive); in assay [13], 0.209 (inactive); in [14] it was -0.543 (inactive).

As for `CCCC1(C(=O)OC)C=C2C(=C(c3ccccc3)C(=O)C2C)CN1` (stereo not given), the composite z-score in assay [1] was 0.295; in assay [2] it was 0.412; in assay [3] it was 0.198; in [4], 0.453; in assay [5], 0.13; in assay [6] it was -0.299. In addition, the composite z-score in the assay on Lefty1 is 0.0496; in assay [8], 0.858; in assay [10], 0.256; in [15] it was 0.312; in assay [16] it was 0.27; with Torsin-1A (Homo sapiens) [17] it was 0.52. The values for the composite z-score (with Torsin-1A (Homo sapiens) [18]; in [19]) were 0.0656 and -0.599, respectively. For the same molecule, the z-score was 1.63 in [7]; 1.11 (inactive) in assay [9]; -0.752 (inactive) in assay [11]; 0.153 (inactive) in assay [12]; -0.375 (inactive) in assay [13]; 0.966 (inactive) in [14].

Regarding `C=CC1c2cc(O)c(OC)cc2CCN1Cc1cccc(OC(F)(F)F)c1` (stereo not given), the composite z-score in assay [1] is 1.33; in assay [2], 0.167; in [3], 0.408; in assay [4], -0.36; in assay [5], -0.0223; in assay [6], -0.43. Also, the composite z-score with Lefty1 is -0.145; in [8], 1.01; in [10], -0.415; in [15] it was 0.577; in [16], -0.152; with Torsin-1A (Homo sapiens) [17] it was -1.1. Moreover, the figures for the composite z-score (with Torsin-1A (Homo sapiens) [18]; in assay [19]) were 0.88 and 0.12, respectively. The z-score in [7] was -1.03; in assay [9], 0.454 (inactive); in assay [11], -2.49 (inactive); in assay [12] it was 0.0435 (inactive); in assay [13], -0.527 (inactive); in assay [14] it was 1.28 (inactive).
